# A selection: hits, their analogues and other compounds. The true share with any hit is near 9.2%.
# NPC1 promoter act: qHTS Assay for NPC1 Promoter Activators | Huh7 NPC1 promoter luciferase reporter, 24 h | Potency, µM (titrated, usually from 9.22 µM), inactives show at the highest dose activation, most hits filed as activators | hit rate 2.4% among 320,000; note: % of control where 0% means no effect; nearly all actives have a fitted effect of over 60% in size
#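 Stable NPC1-promoter luciferase Huh7 line; cpd (DMSO) 24 h, 37 °C, 5% CO2; Amplite luciferase reagent 10 min RT; luminescence readout. qHTS format.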
# ELG1 genotox: qHTS screen for small molecules that induce genotoxicity in human embryonic kidney (HEK293T) cells expressing luciferase-tagged ELG1. Potency, µM (titrated, usually from 46 µM), for inactives: at the top dose activity change, positive = activation, usual class: activators. HEK293T ELG1-luciferase reporter, luminescence, 16 h. hit rate 1.3% among 330,000; note: % of control where 0% means no effect; nearly all actives have a fitted effect of over 60% in size
#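 HEK293T cells expressing luciferase-tagged ELG1 were treated with compound or DMSO for 16 hr at 37°C. Luciferase activity was then read after 30 min with ONE-Glo at room temperature; rising signal flags genetic stress.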
# SMN2 splice up: qHTS Assay for Enhancers of SMN2 Splice Variant Expression | hit rate 2.8% among 210,000 | Potency, µM (series often up to 46.1 µM), for the others: at the highest dose activity change, positive = activation, usual class: activators | HEK293 SMN2-luciferase splicing reporter, luminescence, 30-36 h | AID 1458, 2008; note: % of control where 0% means no effect; nearly all actives have a fitted effect of over 55% in size
#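 qHTS luciferase splicing reporter: luminescence rises when SMN2 exon 7 is included in transfected HEK293 cells. Compound exposure lasted 30-36 h at 37C, with 4.5 mM final sodium butyrate as control, followed by a ONE-Glo read.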
# FLuc counter: qHTS profiling assay for firefly luciferase inhibitor/activator using purifed enzyme and Km concentrations of substrates (counterscreen for miR-21 project) | Luciferin 4-monooxygenase (Photinus pyralis), P08659 | hit rate 6.9% among 360,000 | purified FLuc, Km substrates, luminescence inhibition | Potency, µM (series often up to 57.5 µM), inactives show top-dose activity change, negative = inhibition, usual class: inhibitors;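 note: plate controls were vehicle for no effect and reference inhibitor for full effect; nearly all actives have a fitted effect of over 55% in size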
# Target sequence (P08659 whole entry, looked up): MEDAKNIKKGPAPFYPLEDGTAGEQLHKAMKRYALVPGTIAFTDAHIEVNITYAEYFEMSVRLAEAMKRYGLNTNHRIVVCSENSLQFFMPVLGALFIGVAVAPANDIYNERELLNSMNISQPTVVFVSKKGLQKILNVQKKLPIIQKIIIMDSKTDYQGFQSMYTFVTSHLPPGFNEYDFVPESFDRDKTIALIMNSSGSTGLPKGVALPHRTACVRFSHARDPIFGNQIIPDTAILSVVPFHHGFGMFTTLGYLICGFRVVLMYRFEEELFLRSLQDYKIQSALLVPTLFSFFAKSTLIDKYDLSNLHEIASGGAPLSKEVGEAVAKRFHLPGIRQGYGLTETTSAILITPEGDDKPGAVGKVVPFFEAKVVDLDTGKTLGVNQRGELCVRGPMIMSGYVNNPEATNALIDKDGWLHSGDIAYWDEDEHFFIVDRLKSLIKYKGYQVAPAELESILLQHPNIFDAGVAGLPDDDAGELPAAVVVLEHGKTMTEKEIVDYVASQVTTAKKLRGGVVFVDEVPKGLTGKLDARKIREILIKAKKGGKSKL
#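 Purified P. pyralis luciferase, 10 nM final, with Km-level 10 uM D-luciferin and 10 uM ATP in 50 mM Tris acetate pH 7.5, 10 mM Mg acetate, 0.01% Tween-20, 0.05% BSA; 6-point qHTS titration about 60 µM downward; luminescence read.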
# ELG1 repair inh: qHTS screen for small molecules that inhibit ELG1-dependent DNA repair in human embryonic kidney (HEK293T) cells expressing luciferase-tagged ELG1; Potency, µM (highest dose often 46.1 µM), for the others: top-dose activity change, negative = inhibition, hits mostly inhibitors; hit rate 2.3% among 330,000; HEK293T ELG1-luciferase reporter, luminescence, 16 h; DNA damage induced by 5-fluorouridine; note: % is set by controls: 0 for no effect and ±100 for the full control effect; nearly all actives have a fitted effect of over 55% in size
#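 DMSO vehicle served as the neutral condition. Each well held 2,000 cells given 5-fluorouridine plus compound; after 16 hr at 37 °C/5% CO2, ONE-Glo was added and luciferase measured 30 min later.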
# Rab9 promoter act: qHTS Assay for Rab9 Promoter Activators; Huh7 Rab9 promoter-luciferase reporter, luminescence, 24 h; Potency, µM (highest dose often 9.22 µM), inactives show at the highest dose activation, negative = inhibition, most hits filed as activators; hit rate 2.8% among 320,000; AID 485297, 2010; note: % of control where 0% means no effect; nearly all actives have a fitted effect of over 60% in size
#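 Huh7 cells stably carrying a Rab9 promoter-luciferase reporter, 1500 cells per well in OP-MEM I with 10% FBS, treated with compound 24 hours at 37C. Luciferase activity read by luminescence after 10 minutes with Amplite reagent.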
# An asterisk follows results filed as active; ? = inconclusive; . = no result given; [ ] = dose if it differs, or a comment. Calls come from the whole dose curve; as a rule, active = well fitted curve in the direction sought with a large enough effect; inconclusive = small, poorly fitted or top-dose-only effect, or another doubt; inactive = no such curve, though single readings can be large; an effect the other way counts as inactive or inconclusive. Potency is the fitted concentration of half-maximal effect.
SMILES,NPC1 promoter act,ELG1 genotox,SMN2 splice up,FLuc counter,ELG1 repair inh,Rab9 promoter act
CCN1CCN(Cc2c(O)ccc3c(=O)c(-c4ccccc4OC)coc23)CC1,0%,2%,-13%,0%,11%,-2%
O=C(NN=Cc1cccc([N+](=O)[O-])c1)c1cc(-c2cccnc2)nc2ccccc12,.,0%,.,.,23µM*,.
COc1ccc(N2CCN(C(=O)Cn3nc(Cc4cccnc4)c4ccccc4c3=O)CC2)cc1,.,.,10%,-6%,.,.
COc1cc2c(cc1OC)-c1cc(OCc3ccccc3Cl)nc(=O)n1CC2,-4%,-6%,?,?,16µM*,?
Cc1cc(C)n(-c2ccc(OCC(=O)O)nn2)n1,1%,-4%,11%,5%,17%,1%
COc1ccc(NC(=O)Cn2c(SCc3ccc(C)cc3)nc3cccnc32)c(OC)c1,.,.,.,1.9µM*,.,.
N#C/C(=C\c1ccccn1)c1nc2ccccc2s1,2%,?,15%,3.4µM*,?,?
CC1CCN(c2nc3nonc3nc2Nc2ccc(F)cc2)CC1,0%,-7%,-36%,-2%,?,?
O=C(Cn1cnc2nc3c(cc2c1=O)CCCC3)Nc1ccc(F)cc1Cl,.,.,.,-7%,.,.
NCCc1nc2cccnc2n1-c1ccccc1,.,.,.,0%,.,.
Cc1cc(C(=O)Nc2sc(C)c(-c3ccc(F)cc3)c2C(N)=O)no1,3.2µM*,?,13%,1.2µM*,?,3.2µM*
COc1ccc(C(=O)c2c[nH]c(C(=O)NCCCn3ccnc3)c2)cc1,1%,5%,-5%,-2%,6%,5%
CN(C)c1ccc(Nc2nc(N)c([N+](=O)[O-])c(N3CCOCC3)n2)cc1,-3%,-7%,7%,?,16µM*,5%
COc1cc(OC)cc(C(=O)Nc2cccc3cccnc23)c1,-5%,-6%,.,?,-22%,-5%
Cc1ccc(-c2cn(-c3ccc(Cl)cc3)c(S(=O)(=O)CC(=O)Nc3ccccc3)n2)cc1,.,.,3.2µM*,?,.,.
CCOc1ccc(NC(=O)CCc2c(C)nc3cc(-c4ccc(Cl)cc4)nn3c2C)cc1,.,.,-17%,6.7µM*,.,.
Cc1cc2ccc3ccccc3c2cc1CN(C)C,10%,6%,.,7.6µM*,?,24%
Cc1ccc(SC(=O)c2c([N+](=O)[O-])c(C)nn2C)cc1,-1%,-9%,.,-4%,-1%,0%
C=CCn1c(SCC(=O)N2CCOCC2)nc2sc3c(c2c1=O)CCCC3,-1%,-11%,11%,5%,18µM*,-8%
CCOc1ccc(NC(=O)c2ccc(NC(=O)c3ccccc3Br)cc2)cc1,-1%,?,.,-15%,27%,-1%
O=C(c1cccc(S(=O)(=O)NCCOc2ccccc2)c1)N1CCN(c2ncccn2)CC1,-5%,-6%,-37%,4%,23µM*,4%
COc1ccc(C(=O)NCCC2=CCCCC2)cc1,0.35µM*,1.5µM*,2.5µM*,0.85µM*,?,0.32µM*
COc1ccc(NC(=O)C2CCN(S(=O)(=O)c3c(C)nn(C)c3C)CC2)cc1,-1%,1%,.,-1%,11%,1%
CCN(CC)C(=O)c1ccc2c(c1[N+](=O)[O-])C(=O)c1ccccc1C2=O,2.8µM*,?,13µM*,3%,?,2.2µM*
CCOc1ccc2oc(C(=O)NC(C)(C)CC)c(C)c2c1,?,?,?,17µM*,?,2.5µM*
SMILES,NPC1 promoter act,ELG1 genotox,SMN2 splice up,FLuc counter,ELG1 repair inh,Rab9 promoter act
CCOP(=O)(OCC)c1nc(-c2ccc(Cl)cc2Cl)oc1N1CCOCC1,-1%,5%,8%,5%,-11%,-7%
COc1ccccc1C(=O)NCC(=O)N/N=C/c1cc(Br)ccc1OCc1ccccc1,1%,-15%,4%,8%,7.3µM*,-4%
C=CCn1cccc(C(=O)Nc2ccc(OCC)cc2)c1=O,?,16%,-21%,17µM*,-6%,?
Cc1nn(C)c(C)c1CCC(=O)N1CCCC(C(=O)c2cccc(OC(C)C)c2)C1 (stereo not given),8%,0%,.,-13%,-6%,1%
O=c1oc2ccc3ccccc3c2cc1-c1nnc(Nc2ccccc2F)s1,.,.,1%,-1%,.,.
CCCCOc1ccc(N=Nc2ccc(N)nc2N)cn1,3.2µM*,?,.,13µM*,?,2.5µM*
CCCCNc1c2c3c(cccc3n(C)c1=O)C(=O)c1ccccc1-2,-8%,-6%,-51%,3%,16µM*,-7%
COc1cc(Cn2c(=O)sc3ccccc32)ccc1OCCC(C)C,.,.,-19%,-7%,.,.
O=C(O)CCC(=O)Nc1cccc(-c2nc3ccccc3o2)c1,1%,0%,.,11µM*,1%,0%
O=c1oc2cc(O)ccc2cc1-c1ccc2c(c1)OCCO2,.,.,18µM*,.,.,.
O=C(CN(CCO)c1ccccc1)Nc1ccc(Cl)c(S(=O)(=O)N2CCOCC2)c1,1%,-2%,-25%,3%,?,2%
COc1ccccc1CCCNC(=O)C1CCC(=O)N(CCc2ccc(Cl)cc2)C1 (stereo not given),-3%,-14%,.,-7%,?,-1%
O=C(Nc1nc2ccsc2c(=O)s1)c1ccco1,?,?,.,15µM*,?,?
CCCCCCCC(=O)Oc1ccc(C(=O)Nc2cc(C)on2)cc1,?,?,.,2%,?,?
Clc1ccc(-c2cn3c(n2)CCC3)cc1,2.2µM*,4.1µM*,18%,12µM*,?,?
COc1ccc(C2=NC(c3ccccc3)=Nc3ccc(C)cc3N2)cc1,.,.,12%,?,.,.
COc1ccc(Nc2nc(-c3sc(NC(C)=O)nc3C)cs2)cc1,-6%,-6%,-8%,?,?,0%
O=C(Nc1ccccc1)Nc1ccc(Cl)c([N+](=O)[O-])c1,13%,-11%,-4%,19µM*,?,12%
CCc1ccc(CNC(=O)C(C)n2ccc3cc(S(=O)(=O)N4CCCCCC4)ccc32)cc1 (stereo not given),.,.,.,-10%,.,.
CC(=O)OC1CC(OC(C)=O)[C@]2(C)C(CC(OC(C)=O)[C@@]3(C)C4=CC(=O)OC(c5ccoc5)[C@]4(C)CCC32)C1(C)C (stereo not given in full),.,.,-14%,.,.,.
Cc1nc(NC(=O)c2ccco2)sc1-c1csc(Nc2ccc(Cl)cc2)n1,-2%,-10%,-27%,11µM*,18µM*,4%
COc1cccc(-c2nc(CS(=O)(=O)CC(=O)Nc3cc(F)ccc3F)c(C)o2)c1,-6%,-8%,-48%,2%,18µM*,-5%
